# High-throughput results from PubChem BioAssay.
# hcDAF12 agonist = activates DAF-12 receptor from parasite H. contortus; HEK293 hcDAF-12 lit1-tk-luc reporter, luminescence; 0% DMSO, 100% Δ7-dafachronic acid; activation, % at 6.8 µM; 370,000 compounds, 1.4% hits; AID 652067;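 active = activation above the mean of all tested compounds plus 3 SD, cut at about 5.5% in these data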;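 note: 100% = response to 3 µM Δ7-dafachronic acid high control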
# DAX1 StAR inh = blocks DAX1 repression of SF-1 activated StAR promoter. AID 652010. HEK293T StAR-luciferase reporter, SF-1/DAX-1 repression relief. 370,000 compounds, 1.1% hits. inhibition, % at 6.8 µM;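 active = inhibition above the mean over all tested compounds plus 3 SD, cut at about 3.6% in these data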;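 note: 0% = DAX-1 cells with DMSO and 100% = cells lacking DAX-1 with DMSO; higher inhibition means more luminescence from relief of DAX-1 repression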
# ssDAF12 agonist = S. stercoralis DAF-12 activation, primary screen. activation, % at 6.8 µM. AID 652126. 370,000 compounds, 1% hits. HEK293 ssDAF-12/GRIP1 lit1-tk-luc reporter, luminescence; % of 3 µM dafachronic acid response;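 active = activation above the mean over all tested compounds plus 3 SD, cut at about 0.9% in these data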;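 note: 0% = DMSO-only wells and 100% = 3 µM delta7-dafachronic acid wells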
# hgDAF12 agonist = hgDAF-12 agonism, primary luciferase screen; HEK293 GAL4-hgDAF12 UAS-luciferase reporter, agonist luminescence; normalized to butyrate control; activation, % at 6.8 µM; 370,000 compounds, 1.8% hits; AID 687014;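 active = activation above a cutoff set at the mean of all screened compounds plus 3 SD, cut at about 10% in these data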;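 note: 0% = DMSO wells and 100% = sodium butyrate wells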
# Wnt act = activators of Wnt/beta-catenin signaling; Wnt/beta-catenin reporter cell assay, activator, plate reader; activation, % at 9.35 µM; 300,000 compounds, 1.2% hits; AID 743398; in the data active = activation above about 30%, passing the limit was not always enough; inconclusive = no clear call, values can overlap the other calls;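 note: 0% = neutral control wells and 100% = positive control wells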
# esBAF inh = SWI/SNF esBAF complex inhibition; mouse ES cells, Bmi1-luciferase knock-in reporter, 24 h; 100% = twice the neutral-well signal; 350,000 compounds, 2% hits; reporter increase, % at 12.5 µM; in the data active = activation above about 40%; inconclusive = no clear call, values can overlap the other calls;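 note: 0% = median of the plate's neutral control wells and 100% = double that signal; a rise in the Bmi1 reporter signal indicates esBAF inhibition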
# DAX1 conf = confirmation of human DAX1 (NR0B1) inhibitors | shares compounds with DAX1 StAR inh | HEK293T StAR-promoter luciferase reporter, SF-1/DAX-1 repression | inhibition, % at 6.8 µM | 2,400 compounds, 87% hits | AID 652134;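 active = inhibition above the average of every tested compound plus 3 SD, cut at about 3.8% in these data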;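 note: 0% = DAX-1 cells with DMSO and 100% = no DAX-1 control cells with DMSO; active compounds raise luminescence by relieving repression of the StAR reporter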
# Target sequence (P51843 whole entry, looked up): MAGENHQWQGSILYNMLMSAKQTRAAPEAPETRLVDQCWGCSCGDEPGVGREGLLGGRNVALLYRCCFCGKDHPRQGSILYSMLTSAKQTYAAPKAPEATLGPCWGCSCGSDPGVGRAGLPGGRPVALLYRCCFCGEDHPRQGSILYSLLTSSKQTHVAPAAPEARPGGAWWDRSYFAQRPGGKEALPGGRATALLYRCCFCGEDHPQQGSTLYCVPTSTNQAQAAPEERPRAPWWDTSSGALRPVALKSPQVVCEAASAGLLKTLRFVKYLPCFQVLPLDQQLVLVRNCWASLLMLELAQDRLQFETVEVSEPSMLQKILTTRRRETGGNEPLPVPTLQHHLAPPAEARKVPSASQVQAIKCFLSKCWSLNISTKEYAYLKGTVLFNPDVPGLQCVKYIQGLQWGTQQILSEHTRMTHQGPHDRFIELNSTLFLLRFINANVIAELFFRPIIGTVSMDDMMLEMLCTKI
# SF1 mutant ctr = counter-screen for DAX1 inhibitors: nonselective inhibitors with SF-1 AF2 mutant | shares compounds with DAX1 StAR inh | HEK293 StAR-luciferase, luminescence | inhibition, % at 6.8 µM | 2,400 compounds, 78% hits;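 active = inhibition above the mean of all tested compounds plus 3 SD, cut at about 3% in these data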;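 note: 0% = DAX-1 transfected cells with DMSO and 100% = cells without DAX-1 with DMSO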
# The depositor's hits bear a star; ? = inconclusive; . = no result given. Compounds with a hit are over-represented: about 4.2% of the library has one in this group of screens.
SMILES,hcDAF12 agonist,DAX1 StAR inh,ssDAF12 agonist,hgDAF12 agonist,Wnt act,esBAF inh,DAX1 conf,SF1 mutant ctr
COC(=O)c1c(NC(=O)c2ccccc2)sc(C(=O)c2ccccc2)c1C,0.7,0.7,-0.2,1.9,.,-0.6,.,.
O=C(NCC(=O)N1CCCCC1)c1sc2ccccc2c1Cl,0.6,5.8*,0.0,8.3,44.9*,15.5,5.5*,3.4*
COc1cc(C(=O)O)ccc1OCc1ccccc1,-0.5,1.6,-1.2,2.3,1.2,.,.,.
O=C(N/N=C/c1ccoc1)c1ccccc1F,2.4,5.3*,-0.4,4.4,4.5,.,3.7*,3.3*
CCCC#Cc1cnc2c(c1)C(=O)N([C@H](C)CO)C[C@H](C)[C@H](CN(C)S(C)(=O)=O)O2,.,.,.,.,.,0.0,.,.
N#Cc1ccccc1OCC(=O)Nc1cc(S(=O)(=O)N2CCCCC2)ccc1N1CCOCC1,-1.5,6.0*,-1.0,-1.9,0.6,6.7,-1.1,-2.0
CC(=O)N(C)C[C@@H]1Oc2ncc(C#Cc3ccncc3)cc2C(=O)N([C@H](C)CO)C[C@@H]1C,.,.,.,.,.,-2.9,.,.
C/C(CCc1ccc2c(c1)OCO2)=N\NC(=O)c1ccccc1Cl,2.7,1.1,-1.2,1.6,.,.,.,.
O=C(NC1CCCC1)c1cc2cc(Br)ccc2o1,1.6,7.0*,-0.6,10.2,?,68.7*,7.8*,4.1*
COCCn1c(C)cc(C(=O)CN2C(=O)NC3(CCCCCC3)C2=O)c1C,2.5,6.8*,-0.4,8.3,?,?,4.5*,2.8
O=C(c1cc(COc2ccc(F)cc2Cl)on1)N1CC2C[C@@H]3CC1C[C@H](C2)C3,2.8,5.7*,-0.4,12.9*,15.0,59.2*,5.8*,2.0
CCc1cccc2c(C(=O)CN3C(=O)NC4(CCCCCC4)C3=O)c[nH]c12,-1.0,13.1*,-1.7,-8.2,-2.3,-22.0,10.1*,-4.6
COc1ccc(C2c3[nH]c4ccccc4c3C[C@H]3C(=O)N(c4ccccc4C(=O)N4CCC[C@@H]4C(=O)O)C(=O)N23)cc1 (some centres not stated),2.9,0.8,0.4,2.2,1.9,-1.6,.,.
CN(C)c1ccc(NC(=O)c2sc(SCC(=O)Nc3ccc(Br)cc3)nc2N)cc1,-0.5,-0.2,-1.2,-1.4,.,.,.,.
Cc1nn(-c2ccccc2)c(C)c1C(=O)OCC(=O)Nc1ccccc1F,1.6,7.4*,0.2,10.2,43.7*,36.5,7.0*,3.6*
CC(C)C#Cc1ccc2c(c1)O[C@H](CN(C)C(=O)C1CCCCC1)[C@@H](C)CN([C@@H](C)CO)S2(=O)=O,.,.,.,.,.,1.7,.,.
O=C(c1ccco1)N(Cc1cccnc1)C(c1ccccc1)c1nc2ccccc2[nH]1 (configuration not stated),1.8,6.0*,-0.2,7.7,21.0,33.0,3.8*,3.1*
CCCN(Cc1cc(=O)[nH]c2ccccc12)C(=O)CC,0.7,0.4,-0.2,-2.0,10.0,-4.9,.,.
O=C(COc1ccc2ccccc2c1)Nc1nc2ccccc2[nH]1,1.3,-0.1,-0.3,3.2,.,-8.0,.,.
CO[C@@H]1CN(C)C(=O)c2cc(NS(=O)(=O)c3ccccc3)ccc2OC[C@@H](C)N(C(=O)NC(C)C)C[C@H]1C,.,.,.,.,.,-1.7,.,.
CN1CCN(C(=O)C[C@@H]2C[C@H]3c4cc(NC(=O)Nc5ccc(F)cc5)ccc4O[C@H]3[C@@H](CO)O2)CC1,.,.,.,.,.,0.5,.,.
O=C(COc1ccc(Br)cc1)OCC(=O)N1CCOCC1,-0.2,-0.4,-0.9,0.8,0.1,-16.0,.,.
COc1cc(/C=C2\SC(=S)N(CCCCC(=O)O)C2=O)ccc1OS(=O)(=O)c1ccc(C)cc1,-0.1,5.9*,-1.0,-3.6,0.5,9.8,6.2*,5.8*
Cc1cccnc1NC(=O)c1sc2ccccc2c1Cl,3.5,10.1*,-0.1,13.2*,-3.4,28.8,11.3*,5.3*
COc1ccccc1-c1cccc([C@@H]2C[C@H]3[C@H](CON3C)CN2Cc2ccccc2)c1,-0.2,-1.0,-1.1,0.7,-1.4,-6.2,.,.
SMILES,hcDAF12 agonist,DAX1 StAR inh,ssDAF12 agonist,hgDAF12 agonist,Wnt act,esBAF inh,DAX1 conf,SF1 mutant ctr
COc1ccc(CN(C)C(=O)[C@H]2O[C@@H](n3ccc(=O)[nH]c3=O)[C@H](O)[C@@H]2O)cc1OC,0.2,4.7*,-0.8,-1.2,-3.1,-2.5,0.3,-0.4
C[C@@H]1CN([C@H](C)CO)C(=O)Cc2cc(NC(=O)Nc3ccc(F)cc3)ccc2O[C@@H]1CN(C)Cc1ccc(C(=O)O)cc1,.,.,.,.,.,0.5,.,.
CSc1nc(-c2ccc(Cl)cc2)nn1S(=O)(=O)c1ccccc1,0.2,2.2,-0.8,6.0,.,?,.,.
CCN(CC)c1ccc(C2NC(=O)c3ccccc3N2)cc1 (configuration not stated),7.9*,7.4*,1.1*,8.9,-2.1,.,2.7,-0.3
O=C(O)C[C@@H]1CC[C@H]2[C@@H](COC[C@H](O)CN2S(=O)(=O)c2ccc(F)cc2)O1,.,.,.,.,.,-0.5,.,.
COc1ccc(COC(=O)c2cc([N+](=O)[O-])ccc2N2CCOCC2)cc1F,-0.7,4.5*,-1.2,-5.3,-0.4,-35.9,13.4*,-6.5
O=C(OCC(=O)c1c[nH]c2ccccc12)c1cc(Br)ccc1O,2.4,0.8,-0.4,3.7,-0.6,.,.,.
CO[C@@H]1CN(C)C(=O)c2ccc(NS(=O)(=O)c3ccccc3F)cc2OC[C@@H](C)N(S(C)(=O)=O)C[C@H]1C,.,.,.,.,.,1.9,.,.
CCS(=O)(=O)N[C@H]1CC[C@H](CC(=O)NCc2ccc(F)cc2)O[C@H]1CO,.,.,.,.,.,2.2,.,.
COc1ccc(NC(=O)COC(=O)c2cc(C)oc2C)c([N+](=O)[O-])c1,-1.5,4.6*,-1.2,-1.5,3.0,-7.5,-2.4,-2.0
COc1ccc(NC(=O)N[C@H]2CC[C@H](CCn3cc(C4(O)CCCC4)nn3)O[C@H]2CO)cc1,.,.,.,.,.,1.5,.,.
O=C(N/N=C\c1ccoc1)c1ccco1,3.5,6.6*,-0.6,7.8,0.5,.,2.5,2.4
COc1ccccc1Cc1c(-c2ccc(Cl)cc2)nc2ccc(Br)cn12,1.1,5.5*,-0.1,4.0,-1.5,28.4,6.3*,4.3*
O=C1/C(=C/c2cccs2)CCC/C1=C\c1cccs1,6.2*,6.8*,0.3,12.4*,36.4*,60.1*,13.3*,10.6*
